Records with an inconclusive call do not appear. The source made the active and inactive calls. Unless noted, the call rests on the fitted dose curve; in most records, active means well fitted curve in the direction sought with a large enough effect; inconclusive means small, poorly fitted or top-dose-only effect, or another doubt; inactive means no such curve, though single readings can be large; an effect the other way counts as inactive or inconclusive.
Columns and labels:
[1] = Cell Viability - SK-N-SH (AID 435; calls by dose curve;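 further: potency means the concentration at half of the fitted maximal effect; compound exposure lasted 40 h at 37 °C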); conditions: SK-N-SH neuroblastoma cell viability qHTS
In short: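 SK-N-SH neuroblastoma cells (1500/well) treated 40 h at 37 °C in complete medium; viability read as cellular ATP by CellTiter-Glo luminescence. Normalized to DMSO and 100 uM tamoxifen; AC50 from Hill fits of qHTS concentration-response.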

[2] = target: Mitogen-activated protein kinase 10 (Mus musculus) (UniProt Q61831); assay: JNK3 AlphaScreen Assay (AID 530; active means well fitted curve in either direction with a large enough effect, not every such curve was filed as active;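 further: kinase came from lysate of stimulated human HepG2 cells; signal reports phosphorylation of biotinylated GST-cJun 1-79 at Ser73 with 10 µM ATP; on the % scale 0 is the no-effect control and ±100 the full control effect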); conditions: JNK3 lysate, c-Jun phosphorylation; series mostly up to 57.1 µM
In short: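 Inhibitors reduce antibody binding to phosphorylated biotin-cJun, lowering AlphaScreen luminescence. Lysates from HepG2 cells pre-activated by IL-1beta plus TNF-alpha supplied JNK3; compounds were titrated.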

[3] = Cell Viability - SH-SY5Y (AID 544); conditions: SH-SY5Y neuroblastoma cell viability; viability change, negative = cytotoxic: at 92.2 µM (top of the series); further: nearly all actives have a fitted effect of over 55% in size
In short: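 SH-SY5Y human neuroblastoma cells (1500/well) incubated 5 h, then compound-treated 40 h at 37 °C in complete medium. Viability read as intracellular ATP by CellTiter-Glo luminescence after 20 min; AC50 from Hill-equation fits of qHTS concentration-response.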

[4] = Cell Viability - Renal Proximal Tubule (AID 545); conditions: renal proximal tubule cells viability; series mostly up to 91.7 µM; further: nearly all actives have a fitted effect of over 40% in size
In short: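 Rat renal proximal tubule primary cells, 1000/well, exposed to compounds for 40 hr at 37 °C in complete medium; cellular ATP read by CellTiter-Glo luminescence. AC50 from concentration-response fitted with standard Hill equation.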

[5] = Cell Viability - Mesenchymal (AID 546); conditions: mesenchymal cells viability, qHTS; series mostly up to 91.7 µM;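 further: cells exposed to compound for 40 hours before reading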
In short: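 Normal human renal glomerulus-derived kidney mesenchymal cells, 1000 per well in complete medium, were treated with compounds for 40 hr at 37 °C. Viability was read as intracellular ATP by CellTiter-Glo luminescence; AC50 values came from Hill-equation fits of qHTS concentration-response data.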

[6] = Cellular Toxicity (caspase-3) HepG2 (AID 654); conditions: HepG2 caspase-3 activation, luminescence, 0% = DMSO only, 100% = tamoxifen; series mostly up to 92.2 µM;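 further: cells exposed to compound for 16 hours before reading; 0% = DMSO alone and 100% = caspase signal from 100 µM tamoxifen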
In short: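 HepG2 cells (1500/well) were treated 16 h at 37 °C in complete medium, then caspase 3/7 activity was read by Caspase-Glo luminescence. Data were normalized to DMSO and 100 uM tamoxifen; AC50 came from Hill-equation fits of qHTS concentration-response.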

[7] = Cellular Toxicity (caspase-3) SHSY5Y (AID 657); conditions: SH-SY5Y caspase-3 activation, DMSO zero, 10 µM staurosporine = 100%; series mostly up to 91.7 µM
In short: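 SH-SY5Y human neuroblastoma cells, 1500/well, exposed to compound for 16 hours at 37 °C in complete medium. Caspase-3/7 activity read by Caspase-Glo luminescence after 1 hr at room temperature, normalized to DMSO and 10 uM staurosporine; AC50 from Hill fit.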

[8] = Cellular Toxicity (caspase-3) N2a (AID 665); conditions: N2a cells, luminescence, normalized: DMSO 0%, 10 µM staurosporine 100%; series mostly up to 92.2 µM;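 further: compound exposure lasted 16 h at 37 °C before readout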
In short: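 Mouse N2a neuroblastoma cells, 1500 per well, treated 16 h at 37 °C in complete medium; caspase-3/7 activity by Caspase-Glo luminescence after 1 h. Normalized to DMSO and 10 uM staurosporine; AC50 from Hill fits.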

[9] = MultiTox-Fluor Cytotoxicity Assay - LYMP1-002 - Live Cells (AID 955); conditions: LYMP1-002 lymphoblastoid live-cell protease fluorescence viability; series mostly up to 46.1 µM; further: on the % scale 0 is the no-effect control and ±100 the full control effect
In short: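 Human lymphoblastoid LYMP1-002 cells, 2500/well, treated 16 h at 37 C in complete medium. Live-cell protease activity via GF-AFC fluorescence (Ex/Em 405/510) after 60 min reagent incubation; AC50 from Hill fits.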

[10] = Cell Viability - LYMP2-009 (AID 968); conditions: LYMP2-009 lymphoblastoid cell viability; series mostly up to 92.2 µM;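 further: 0% = DMSO alone and the full-kill end = tetraoctylammonium bromide at 92 µM; nearly all actives have a fitted effect of over 55% in size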
[11] = Cell Viability - LYMP2-011 (AID 969); conditions: LYMP2-011 lymphoblastoid cells viability; series mostly up to 92.2 µM;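 further: cells exposed to compound for 24 hours; 0% = DMSO only and full inhibition = 92 µM tetraoctylammonium bromide; nearly all actives have a fitted effect of over 60% in size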
In short: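 2500 cells/well in complete medium, compound-treated 24 h at 37 C. Viability read as intracellular ATP by CellTiter-Glo luminescence after 30 min at room temperature. AC50 from Hill fits of qHTS concentration-response data.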

[12] = Cell Viability - LYMP2-025 (AID 976); conditions: LYMP2-025 lymphoblastoid cell viability; series mostly up to 92.2 µM;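 further: plate controls were DMSO only for no effect and tetraoctylammonium bromide control for full effect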
In short: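 Human lymphoblastoid LYMP2-025 cells, 2500/well, exposed 24 h at 37 C in complete medium in 1536-well qHTS. Viability as cellular ATP by CellTiter-Glo luminescence; AC50 from Hill fits of concentration-response data.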

[13] = Cell Viability - LYMP2-008 (AID 980); conditions: LYMP2-008 lymphoblastoid cell viability, qHTS; series mostly up to 92.2 µM; further: on the % scale 0 is the no-effect control and ±100 the full control effect; nearly all actives have a fitted effect of over 60% in size
In short: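 LYMP2-008 lymphoblastoid cells (2500/well) plated 5 h, then treated 24 h at 37 C in complete medium. Viability read as intracellular ATP by CellTiter-Glo luminescence after 30 min at room temperature; AC50 from Hill fits.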

[14] = Cell Viability - LYMP2-012 (AID 982); conditions: LYMP2-012 lymphoblastoid cell viability qHTS; series mostly up to 92.2 µM;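 further: cellular ATP by luciferase luminescence where a drop means cytotoxicity; cells exposed to compound for one day before reading; 0% = DMSO only and full loss = 92 µM tetraoctylammonium bromide; nearly all actives have a fitted effect of over 55% in size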
[15] = target: Peroxisome proliferator-activated receptor gamma (Homo sapiens) (UniProt P37231); assay: qHTS assay for small molecule agonists of peroxisome proliferator-activated receptor gamma signaling (AID 588536; active means well fitted curve in the direction sought with a large enough effect in the signal ratio, with a control signal flat, not every such curve was filed as active; the % refers to the signal ratio;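 further: 0% = DMSO basal wells and 100% = rosiglitazone at 2 µM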); conditions: HEK293 PPARg-UAS-bla, beta-lactamase ratio, 16 h, percent of rosiglitazone response, DMSO as zero; series mostly up to 76.7 µM
In short: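 PPAR-gamma-UAS-bla HEK293 cells in medium with 1% charcoal/dextran-treated FBS were exposed to compounds for 16 h at 37 C. Beta-lactamase activity was read with CCF4 substrate (405 nm excitation, 460/530 nm emission).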

[16] = target: Retinoic acid receptor RXR-alpha (Homo sapiens) (UniProt P19793); assay: qHTS assay for small molecule antagonists of retinoid X receptor alpha signaling (AID 588546; active means well fitted inhibition curve with a large enough effect in the signal ratio, with a control signal flat, not every such curve was filed as active; the % refers to the signal ratio;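 further: cells stimulated with 9-cis-retinoic acid as agonist; on the % scale 0 is the no-effect control and ±100 the full control effect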); conditions: HEK293T RXRa-UAS-bla, beta-lactamase ratio, antagonist mode
In short: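 Beta-lactamase reporter inhibition, read as CCF4 fluorescence ratio (ex 405, em 460/530 nm) after 2 h at RT. HEK293T UAS-bla cells, 2500/well, were stimulated with 9-cis-RA at 500 or 100 nM final alongside test compound for 18 h at 37 C.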

[17] = qHTS assay for environmental chemicals that activate the Aryl hydrocarbon Receptor (AhR) signaling pathway (AID 651777); conditions: 1A2-DRE human hepatoma cells, luciferase, 24 h; activation: stronger effect = higher value; further: % of control where 0% means no effect; nearly all actives have a fitted effect of over 15% in size
In short: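 AhR activation is scored as a rise in luciferase from a stable DRE–CYP1A2 promoter construct in human hepatoma cells. Treatment lasts 24 hr at 37 C; detection uses One-Glo after 30 min at room temperature.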

[18] = target: Nuclear receptor subfamily 1 group I member 2 (Rattus norvegicus) (UniProt Q9R1A7); assay: qHTS assay for small molecule activators of the rat pregnane X receptor (rPXR) signaling pathway (AID 651751; call rule not given here; further: 0% is about no effect); conditions: rPXR reporter cells, luciferase (One-Glo), 24 h
[19] = Cell Viability - LYMP1-002 - Assay at 24 hr (AID 993); conditions: LYMP1-002 lymphoblastoid cells viability; series mostly up to 92.2 µM; further: on the % scale 0 is the no-effect control and ±100 the full control effect
In short: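 Human lymphoblastoid LYMP1-002 cells (2500/well) treated 24 h at 37 °C; viability as intracellular ATP by CellTiter-Glo luminescence. Tetraoctylammonium bromide as positive control; AC50 from Hill-equation fits of qHTS concentration-response.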

[20] = target: Vitamin D3 receptor (Homo sapiens) (UniProt P11473); assay: qHTS assay for small molecule agonists of vitamin D receptor signaling (AID 588543; calls by dose curve;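 further: 0% = DMSO basal and 100% = reference agonist control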); conditions: HEK293T VDR-UAS-bla, beta-lactamase ratio, 16 h; series mostly up to 76.8 µM
In short: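 VDR-UAS-bla HEK293T cells, 2000/well, 2% charcoal-stripped FBS; compound titration 16 h at 37 C; CCF4 beta-lactamase ratio read. Normalized to 50 nM 1-alpha,25-dihydroxyvitamin D3 (100%) and DMSO; Hill fit gives EC50, efficacy.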

Chain of Vitamin D3 receptor (Homo sapiens) (P11473 whole entry, looked up): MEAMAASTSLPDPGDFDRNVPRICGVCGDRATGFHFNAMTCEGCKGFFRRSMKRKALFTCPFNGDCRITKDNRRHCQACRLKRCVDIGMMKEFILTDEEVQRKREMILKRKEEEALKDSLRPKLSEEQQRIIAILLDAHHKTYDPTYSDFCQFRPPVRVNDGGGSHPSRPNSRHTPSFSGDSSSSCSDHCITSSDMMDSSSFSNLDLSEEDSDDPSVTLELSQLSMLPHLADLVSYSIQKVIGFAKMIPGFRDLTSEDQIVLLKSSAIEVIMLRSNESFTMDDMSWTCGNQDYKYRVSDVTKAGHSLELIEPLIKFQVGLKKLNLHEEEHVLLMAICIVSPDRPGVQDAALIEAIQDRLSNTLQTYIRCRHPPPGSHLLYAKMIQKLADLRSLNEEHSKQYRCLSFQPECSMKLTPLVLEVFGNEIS
Chain of Peroxisome proliferator-activated receptor gamma (Homo sapiens) (P37231 whole entry, looked up): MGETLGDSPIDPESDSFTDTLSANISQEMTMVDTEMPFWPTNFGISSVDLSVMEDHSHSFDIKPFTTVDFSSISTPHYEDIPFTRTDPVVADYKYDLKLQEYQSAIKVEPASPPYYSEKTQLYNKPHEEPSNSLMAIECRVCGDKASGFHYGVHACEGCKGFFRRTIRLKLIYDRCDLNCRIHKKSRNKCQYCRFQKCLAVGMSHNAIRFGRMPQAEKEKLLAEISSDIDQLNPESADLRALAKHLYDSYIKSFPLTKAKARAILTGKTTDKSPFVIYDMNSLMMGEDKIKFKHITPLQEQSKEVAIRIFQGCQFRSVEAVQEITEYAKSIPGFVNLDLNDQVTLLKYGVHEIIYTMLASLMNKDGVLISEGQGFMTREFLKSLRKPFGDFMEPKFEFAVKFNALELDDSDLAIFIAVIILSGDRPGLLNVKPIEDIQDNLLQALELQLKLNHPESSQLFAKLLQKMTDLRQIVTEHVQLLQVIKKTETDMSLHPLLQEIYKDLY
Chain of Retinoic acid receptor RXR-alpha (Homo sapiens) (P19793 whole entry, looked up): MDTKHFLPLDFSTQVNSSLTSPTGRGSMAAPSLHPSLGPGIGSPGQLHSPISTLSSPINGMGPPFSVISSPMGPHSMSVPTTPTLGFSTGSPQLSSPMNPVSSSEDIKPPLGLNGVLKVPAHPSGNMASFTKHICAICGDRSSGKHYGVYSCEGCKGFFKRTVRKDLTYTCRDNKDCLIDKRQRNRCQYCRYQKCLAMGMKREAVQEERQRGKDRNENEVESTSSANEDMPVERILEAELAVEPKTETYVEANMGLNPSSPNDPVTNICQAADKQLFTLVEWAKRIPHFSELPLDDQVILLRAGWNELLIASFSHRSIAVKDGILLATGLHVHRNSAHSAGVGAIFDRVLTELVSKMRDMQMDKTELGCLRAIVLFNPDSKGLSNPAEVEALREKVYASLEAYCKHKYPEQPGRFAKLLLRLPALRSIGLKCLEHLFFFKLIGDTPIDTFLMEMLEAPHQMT
Chain of Nuclear receptor subfamily 1 group I member 2 (Rattus norvegicus) (Q9R1A7 whole entry, looked up): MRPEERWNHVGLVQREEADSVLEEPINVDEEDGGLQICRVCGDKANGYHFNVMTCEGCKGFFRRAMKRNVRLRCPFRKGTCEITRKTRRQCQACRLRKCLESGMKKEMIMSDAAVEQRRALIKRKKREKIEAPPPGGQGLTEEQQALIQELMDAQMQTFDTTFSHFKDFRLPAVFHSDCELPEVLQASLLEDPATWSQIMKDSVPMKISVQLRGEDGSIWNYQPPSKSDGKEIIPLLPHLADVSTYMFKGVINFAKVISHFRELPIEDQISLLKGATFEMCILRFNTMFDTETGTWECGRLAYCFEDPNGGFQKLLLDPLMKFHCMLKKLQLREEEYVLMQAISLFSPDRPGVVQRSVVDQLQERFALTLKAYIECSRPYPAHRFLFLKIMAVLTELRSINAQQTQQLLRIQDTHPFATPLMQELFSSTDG

BrCCc1ccccc1
inactive: Potency [1] > 92 µM | Potency [2] | Potency [3] | outcome [4] | Potency [5] | outcome [6] | outcome [7] | outcome [8] | outcome [9] | Potency [10] | Potency [11] | Potency [12] | Potency [13] | Potency [14] | outcome [15] | max response [16] 9.1% | activation [17] -0.177% | max response [18] -6.29%

Cc1ccc(N)cc1C
inactive: Potency [1] > 92 µM | Potency [2] | Potency [3] | outcome [4] | Potency [5] | outcome [6] | outcome [7] | outcome [8] | outcome [9] | Potency [11] | Potency [12] | Potency [13] | Potency [14] | Potency [19] | outcome [15] | outcome [20] | max response [16] -2% | activation [17] 3.36%

Cc1coc2c1CCC(C)C2 (configuration not stated)
inactive: Potency [1] > 92 µM | Potency [2] | Potency [3] | outcome [4] | Potency [5] | outcome [6] | outcome [7] | outcome [9] | Potency [10] | Potency [11] | Potency [12] | Potency [13] | Potency [14] | Potency [19] | outcome [20] | max response [16] -0.116% | activation [17] 1.75%

O=NN1CCCCC1
inactive: Potency [1] > 92 µM | Potency [2] | Potency [3] | outcome [4] | Potency [5] | outcome [6] | outcome [7] | outcome [8] | outcome [9] | Potency [10] | Potency [11] | Potency [12] | Potency [13] | Potency [14] | Potency [19] | outcome [15] | outcome [20] | max response [16] 14.4% | activation [17] 1.05% | max response [18] -1.74%

CCN(CC)N=O
inactive: Potency [1] > 92 µM | Potency [2] | Potency [3] | outcome [4] | Potency [5] | outcome [6] | outcome [7] | outcome [8] | outcome [9] | Potency [10] | Potency [11] | Potency [12] | Potency [13] | Potency [14] | outcome [15] | outcome [20] | max response [16] 1.08% | activation [17] -0.0915% | max response [18] 3.34%
